Source: PubChem BioAssay (several laboratories)
Most compounds without a hit are left out; they make up all but 32% or so of the library.
PostGolgi ctrl – yeast control strain growth, post-Golgi counter-screen; efflux-deficient yeast background strain, growth absorbance A615, 16 h; inhibition, % at 10 µM; actives 5% (n = 98,000); AID 738
CYP2C9 inh – human CYP2C9 inhibition; P11712; CYP2C9 Supersomes, luciferin-H conversion, luminescence; inhibition, % at 5 µM; actives 20% (n = 96,000); AID 777;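 active = blocking of liver enzyme CYP2C9 beyond about 50% at 5 µM, limit read from the data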
Target sequence (P11712 whole entry, looked up): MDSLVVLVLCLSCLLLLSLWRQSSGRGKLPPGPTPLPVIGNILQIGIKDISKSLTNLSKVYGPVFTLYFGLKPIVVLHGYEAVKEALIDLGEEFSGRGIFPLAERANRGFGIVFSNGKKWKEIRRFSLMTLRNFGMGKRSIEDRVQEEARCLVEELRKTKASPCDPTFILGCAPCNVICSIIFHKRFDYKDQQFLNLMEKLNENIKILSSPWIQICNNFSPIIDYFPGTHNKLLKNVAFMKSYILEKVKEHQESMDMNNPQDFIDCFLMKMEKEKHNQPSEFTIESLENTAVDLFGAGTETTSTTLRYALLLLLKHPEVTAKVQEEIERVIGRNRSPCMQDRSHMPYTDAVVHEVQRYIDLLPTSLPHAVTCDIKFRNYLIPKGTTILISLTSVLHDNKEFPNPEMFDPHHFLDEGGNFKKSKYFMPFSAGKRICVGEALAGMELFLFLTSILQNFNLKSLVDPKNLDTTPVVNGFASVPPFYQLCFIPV
CYP2C9 activ – activators of human CYP2C9; P11712; recombinant CYP2C9, luciferin-H conversion, luminescence; hits give high values; factor 1 = untreated enzyme, 0 = blocked; activation factor at 5 µM; actives 1.4% (n = 96,000); AID 1024;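 active = activation factor of 2 or more for CYP2C9 at a 5 µM dose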;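 note: 0 = sulfaphenazole-blocked wells and 1 = vehicle-only wells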
CYP2C19 inhib – human CYP2C19 inhibition | actives 21% (n = 96,000) | CYP2C19 Supersomes, luciferin-H EGE luminescence, 30 min | P33261 | inhibition, % at 5 µM;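 active = CYP2C19 inhibition above a set limit at 5 µM in the primary screen, cut at about 50% in these data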;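 note: plate controls were negative control wells for no effect and 2.5 mM tranylcypromine positive control for full effect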
PostGolgi yeast – growth inhibition of a yeast mutant, post-Golgi transport screen; post-Golgi transport phenotypic cell assay; actives 0.9% (n = 98,000); inhibition, % at 10 µM; AID 739;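 note: yeast cells grown in 1536-well plates; yeast grown about 18 h at 30C before absorbance read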
CYP2C19 act – activators of human cytochrome P450 2C19. P33261. recombinant CYP2C19, luciferin-H EGE luminescence; hits give high values; 0 = fully inhibited enzyme, 1 = untreated enzyme. activation factor at 5 µM. 96,000 tested, under 10 active. AID 1025;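 active = activation factor of at least 2 at 5 µM in the primary screen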;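 note: 0 = wells with 2.5 mM tranylcypromine and 1 = vehicle-only wells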
An asterisk follows results filed as active; x = no result given. Cut-off read from the data, not from the text of the source, unless noted: active = inhibition above about 30%; inactive = the rest.

SMILES	PostGolgi ctrl	CYP2C9 inh	CYP2C9 activ	CYP2C19 inhib	PostGolgi yeast	CYP2C19 act
COc1ccc(C2CC(=O)C(C=NCCCN3CCOCC3)=C(O)C2)cc1 (stereo not drawn)	39*	-1	1	-8	-4	1.1
Cc1ccc(-n2nnc3c(=O)n(Cc4cccc(C)c4)cnc32)cc1	2	39	0.6	29	-9	0.7
O=C(Oc1ccc2c(c1)C(=O)c1ccccc1CO2)c1ccccc1	4	73*	0.3	17	20	0.8
COC(=O)C(CCCCNC(=O)OCc1ccccc1)NC(=O)CN (stereo not drawn)	7	44	0.6	51*	32*	0.5
CC(=O)Nc1ccc(S(=O)(=O)N(C)c2ccccc2)cc1	21	16	0.8	31	-7	0.7
COc1ccc(N2Cc3cccc(C(=O)NC(C)CCc4ccco4)c3C2=O)cc1 (stereo not drawn)	19	92*	0.1	85*	-9	0.2
N#Cc1ccc(-c2ccccc2)nc1SCC(=O)c1cccc(Cl)c1	-4	63*	0.4	31	-1	0.7
CCc1nc2ccccc2c(C(=O)OCC(=O)Nc2cccc(S(=O)(=O)N3CCOCC3)c2)c1C	3	3	1	24	-4	0.8
COC(=O)Nc1snnc1C	7	16	0.8	9	0	0.9
COc1nc(NCc2ccco2)nc(N2CCC(C)CC2)n1	8	-49	1.5	10	16	0.9
COc1ccc2c(C(=O)CN3CCN(c4ccccc4)CC3)c[nH]c2c1	8	11	0.9	-8	4	1.1
Cc1ccnc(SCC(=O)Nc2oc(-c3ccccc3)c(-c3ccccc3)c2C#N)n1	10	88*	0.1	36	9	0.6
COc1ccc(N2CCN(C(=O)CSc3nnc(CNc4ccccc4)o3)CC2)cc1	-1	x	x	x	3	x
CCOc1ccc(NC(=O)N2CCC(n3nnc4cc(C)ccc43)CC2)cc1	7	60*	0.4	89*	-4	0.1
c1ccc(-c2nnc(OCCN3CCOCC3)c3ccccc23)cc1	4	-9	1.1	38	1	0.6
CC1(C)Cc2ccccc2C2CC(O)C(=O)N21 (stereo not drawn)	3	-9	1.1	-6	-7	1.1
CCc1cccc(OCCCN2C(=O)NC(C)(C)C2=O)c1	-1	60*	0.4	92*	5	0.1
COc1ccccc1-c1nnc(NC(=O)C(C)C)s1	13	20	0.8	28	21	0.7
Cc1ccc(CC(=O)NC(C)CCc2ccccc2)cc1 (stereo not drawn)	9	71*	0.3	37	-16	0.6
CNC(=O)c1cc2c(=O)n3cccc(C)c3nc2n(C(C)C)c1=N	7	-11	1.1	-9	14	1.1
CCOC(=O)c1c(C)nc2sccn12	1	-15	1.1	12	-12	0.9
O=C(c1ccc(N2CCNCC2)cc1)c1cccnc1	-4	-12	1.1	-5	-16	1
CCN1C(=O)C2(C(C#N)=C(N)Oc3n[nH]c(COC)c32)c2ccccc21 (stereo not drawn)	5	-8	1.1	-4	3	1
O=C(CN1CCCCC1)Nc1cccc([N+](=O)[O-])c1	0	-4	1	-3	-1	1
O=S(=O)(c1cccc(C(F)(F)F)c1)N1CCC(c2cc(-c3cccc4ccccc34)n[nH]2)CC1	5	9	0.9	6	-22	0.9
SMILES	PostGolgi ctrl	CYP2C9 inh	CYP2C9 activ	CYP2C19 inhib	PostGolgi yeast	CYP2C19 act
c1ccc(Cc2nn3c(C4COc5ccccc5O4)nnc3s2)cc1 (stereo not drawn)	18	55*	0.5	54*	-5	0.5
CC(=O)C1=C(C)Nc2ncnn2C1c1ccccc1OCc1ccccc1 (stereo not drawn)	0	24	0.8	54*	-1	0.5
Cc1ccc(-c2csc(N3CCC(C(N)=O)(N4CCCCC4)CC3)n2)cc1	-4	5	0.9	-8	5	1.1
COc1ccccc1CNc1nc2nc(C)c(C)c(=O)n2[nH]1	12	70*	0.3	14	-8	0.9
CCN(CC)S(=O)(=O)c1ccc(NS(=O)(=O)c2ccc(F)cc2)cc1	1	86*	0.1	5	0	1
CCSc1nnc(NC(=O)c2ccc3c(c2)OCO3)s1	41*	19	0.8	19	10	0.8
CCCS(=O)(=O)N1CCc2cc(OC)c(OC)cc2C1	2	3	1	55*	2	0.4
CCN(Cc1ccccc1)C(c1ccccn1)c1nnnn1C(C)(C)CC (stereo not drawn)	8	71*	0.3	86*	1	0.1
O=C(c1ccco1)N1CCN(C2CCCC2)CC1	4	-6	1.1	28	10	0.7
Nc1nc(-c2ccccc2)cc(C(F)(F)F)n1	-4	14	0.9	47	4	0.5
CCOc1ccc(OCC)c(NC(=O)C2CCCN(c3nc(C)cc(C)n3)C2)c1 (stereo not drawn)	26	76*	0.2	73*	-2	0.3
CCCCOc1ccc(C2C(=O)N(C3CCCCC3)CC(=O)N2CC2CCCO2)cc1 (stereo not drawn)	15	28	0.7	20	1	0.8
Cc1nc(NCCc2ccc(S(N)(=O)=O)cc2)c2c(C)c(C)sc2n1	7	-6	1.1	-4	-3	1
COC(=O)[C@@H](NC(=O)NC(C)CCc1ccccc1)C(C)C (stereo partly drawn)	4	2	1	15	-8	0.9
COC(=O)CCC(=O)N1CCc2cc(S(=O)(=O)N3CCN(c4ccccc4Cl)CC3)ccc21	8	59*	0.4	32	-3	0.7
COc1ccc(NCc2nnc(SCC(=O)Nc3cccc(C)c3)o2)cc1	10	59*	0.4	72*	21	0.3
CCOc1cccc2cc(C(=O)Nc3cc(C)on3)c(=O)oc12	2	-24	1.2	10	22	0.9
COc1ccc(-c2nc3n(n2)C(=O)CC(c2ccco2)S3)cc1 (stereo not drawn)	41*	x	x	x	4	x
C=CCN=C1SC(CC)C(=O)N1S(=O)(=O)c1ccc(C)cc1 (stereo not drawn)	17	42	0.6	84*	-1	0.2
CN(c1ccccc1C(N)=O)S(=O)(=O)c1ccccc1	23	x	x	x	-4	x
CCOCCn1c(CN2CCC(Cc3ccccc3)CC2)nc2c1c(=O)n(C)c(=O)n2C	x	24	0.8	22	x	0.8
Cc1nn(-c2ccccc2)c(C)c1/C=N\NS(=O)(=O)c1ccc(Cl)cc1	3	99*	0	98*	-5	0
COC(=O)[C@H](C)NC(=O)Nc1cccc(C(F)(F)F)c1	6	x	x	x	12	x
CCCc1nnc(SCC(=O)N2CCCC(C)C2)n1CCCOC (stereo not drawn)	-6	-5	1.1	4	4	1
CCOC(=O)c1c(-c2cccc([N+](=O)[O-])c2)csc1NC(=O)C1CC1	6	76*	0.2	27	6	0.7
N#C/C(C(=O)NCc1ccccc1)=C1\SC(CCO)C(=O)N1c1ccccc1 (stereo not drawn)	11	x	x	x	9	x
